Measurements published in PubChem BioAssay (NCATS).
Active and inactive are the calls of the source. Calls come from the whole dose curve; as a rule, active = well fitted curve in the direction sought with a large enough effect; inconclusive = small, poorly fitted or top-dose-only effect, or another doubt; inactive = no such curve, though single readings can be large; an effect the other way counts as inactive or inconclusive.

What follows are compounds tested against Alpha-galactosidase (Coffea arabica) (UniProt Q42656) (assay: Counterscreen for Glucocerebrosidase Inhibitors: qHTS Assay for Coffee Bean alpha-Galactosidase at pH 4.5 (AID 957)). Conditions: purified coffee bean alpha-galactosidase, fluorogenic substrate; series mostly up to 76.9 µM.
Chain of Alpha-galactosidase (Coffea arabica) (Q42656 whole entry, looked up): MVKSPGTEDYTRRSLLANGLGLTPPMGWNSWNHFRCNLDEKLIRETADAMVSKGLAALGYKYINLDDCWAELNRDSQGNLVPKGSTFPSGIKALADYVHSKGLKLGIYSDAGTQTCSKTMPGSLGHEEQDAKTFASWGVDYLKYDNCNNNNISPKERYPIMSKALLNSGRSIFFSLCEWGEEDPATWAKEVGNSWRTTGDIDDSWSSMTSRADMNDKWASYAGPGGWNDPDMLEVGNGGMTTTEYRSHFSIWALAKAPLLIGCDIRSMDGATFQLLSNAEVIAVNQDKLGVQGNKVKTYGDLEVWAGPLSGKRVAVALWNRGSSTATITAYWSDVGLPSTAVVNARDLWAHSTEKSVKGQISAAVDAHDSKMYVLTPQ
In short: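 Coffee bean enzyme (2 nM) with 80 uM 4-methylumbelliferyl alpha-D-galactopyranoside in 50 mM citric acid, 0.005% Tween-20, pH 4.5, 20 min at room temperature; compounds 0.7 nM–77 uM. Stopped at pH 10, fluorescence 365/440 nm; AC50 from Hill fits.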

| Compound | outcome |
| --- | --- |
| CCCCOC(=O)NS(=O)(=O)c1sc(CC(C)C)cc1-c1ccc(Cn2c(CC)nc3c(C)cc(C)nc32)cc1 | inactive |
| Nc1ncnc2c1c(-c1ccc(Oc3ccccc3)cc1)cn2C1CCCC1 | inactive |
| COc1ccccc1CNCCCCCCNCCCCCCCCNCCCCCCNCc1ccccc1OC | inactive |
| C1CCC(N=C(NC23CC4CC(CC(C4)C2)C3)N2CCOCC2)CC1 | inactive |
| CC1(C)C(=O)N(CCN2CCC(C(=O)c3ccc(F)cc3)CC2)c2ccccc21 | inactive |

These compounds were tested against Alpha-galactosidase (Coffea arabica) (UniProt Q42656) (assay: Counterscreen for Glucocerebrosidase Inhibitors: qHTS Assay for Coffee Bean alpha-Galactosidase at pH 5.9 (AID 998)). Conditions: coffee bean alpha-galactosidase enzyme assay; series mostly up to 76.9 µM.
In short: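 Green coffee bean enzyme (2 nM final) was incubated with compounds (0.7 nM–77 uM) and 4-methylumbelliferyl alpha-D-galactopyranoside (80 uM) in citrate buffer pH 5.9, 20 min at room temperature. High-pH stop; fluorescence 365/440 nm; AC50 from Hill fits.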

| Compound | outcome |
| --- | --- |
| O=C1C(SCCO)=C(SCCO)C(=O)c2ccccc21 | inactive |
| CCCCOC(=O)NS(=O)(=O)c1sc(CC(C)C)cc1-c1ccc(Cn2c(CC)nc3c(C)cc(C)nc32)cc1 | inactive |
| Nc1ncnc2c1c(-c1ccc(Oc3ccccc3)cc1)cn2C1CCCC1 | inactive |
| COc1ccccc1CNCCCCCCNCCCCCCCCNCCCCCCNCc1ccccc1OC | inactive |
| C1CCC(N=C(NC23CC4CC(CC(C4)C2)C3)N2CCOCC2)CC1 | inactive |
| CC1(C)C(=O)N(CCN2CCC(C(=O)c3ccc(F)cc3)CC2)c2ccccc21 | inactive |
